# This is a sample that favours compounds with a hit; in the whole collection about 3.9% have one here.
# BRCA1 expr act: increases BRCA1 expression | MCF7-BRCA1-FFLuc reporter, luminescence, 48 h; response scale: scaled: vehicle 0%, 10 µM genistein 100% | Potency, µM (series often up to 46.1 µM), for the others: at the top dose activation, most hits filed as activators | hit rate 1.1% among 380,000 | AID 624202; further: nearly all actives have a fitted effect of over 80% in size
#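 Cells: MCF7-BRCA1-FFLuc, 2000/well. Exposure: 48 h, 37 °C, 5% CO2. Read: luminescence, 15 min post-substrate. Controls: genistein 10 microM (maximal activation), DMSO (neutral).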
# PLK1 PBD block: PLK1 (human) polo-box domain binding inhibition | hit rate 2.8% among 360,000 | Potency, µM, without a hit: max response, negative = inhibition, usual class: inhibitors | AID 720504 | Plk1 PBD binding of FITC phosphopeptide, fluorescence polarization; further: series mostly up to about 57 µM; on the % scale 0 is the no-effect control and ±100 the full control effect; nearly all actives have a fitted effect of over 65% in size
# Tb PFK inh: inhibitors of T. brucei phosphofructokinase | O15648 | T. brucei PFK, ADP-Glo luminescence | Potency, µM (series often up to 57.5 µM), without a hit: at the highest dose activity, negative = inhibition, hits mostly inhibitors | hit rate 0.17% among 330,000 | AID 485367;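 further: 0% = uninhibited 1x PFK enzyme wells and -100% = no-enzyme wells; nearly all actives have a fitted effect of over 60% in size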
#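 Activity is normalized to no-enzyme wells (full inhibition) and 1.25 nM enzyme wells (no inhibition). Reaction: 0.5 mM F6P, 0.1 mM ATP, 45 min RT, ADP-Glo luminescence; concentration-response curves fitted and classed by quality.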
# VDR inh: inhibitors of human vitamin D receptor. P11473. VDR-SRC2-3 peptide fluorescence polarization, 2 h. Potency, µM, inactives show max response, negative = inhibition, most hits filed as inhibitors. hit rate 0.93% among 400,000. AID 504847; further: on the % scale 0 is the no-effect control and ±100 the full control effect
# Target sequence (P11473 whole entry, looked up): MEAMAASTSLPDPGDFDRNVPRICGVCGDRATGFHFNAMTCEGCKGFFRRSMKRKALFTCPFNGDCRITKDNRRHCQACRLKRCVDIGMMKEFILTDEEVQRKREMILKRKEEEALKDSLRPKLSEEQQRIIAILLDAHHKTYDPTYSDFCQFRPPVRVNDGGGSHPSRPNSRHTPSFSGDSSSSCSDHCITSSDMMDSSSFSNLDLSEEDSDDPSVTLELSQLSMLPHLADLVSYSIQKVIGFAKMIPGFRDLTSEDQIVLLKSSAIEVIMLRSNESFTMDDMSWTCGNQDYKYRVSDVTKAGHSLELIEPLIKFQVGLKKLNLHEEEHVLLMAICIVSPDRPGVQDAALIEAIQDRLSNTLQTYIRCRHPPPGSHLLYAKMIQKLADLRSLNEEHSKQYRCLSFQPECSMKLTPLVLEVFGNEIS
#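 Two reagent solutions held at 4 deg C in the dark were dispensed, compounds pinned at 23 nl, and the mixture incubated 2 h at room temperature. Read-out: fluorescence polarization of VDR–SRC2-3 peptide binding.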
# The depositor's hits bear a star; u = inconclusive; x = not tested or not shown. The call rests on the fitted dose curve; in most records, active means well fitted curve in the direction sought with a large enough effect; inconclusive means small, poorly fitted or top-dose-only effect, or another doubt; inactive means no such curve, though single readings can be large; an effect the other way counts as inactive or inconclusive. Potency means the concentration at half of the fitted maximal effect.
SMILES,BRCA1 expr act,PLK1 PBD block,Tb PFK inh,VDR inh
Nc1cc(=O)[nH]c(SCc2cccc3ccccc23)n1,-6.6%,0.0%,-12.2%,14.7%
CC1ON=C(c2ccccn2)N(Cc2ccc(S(C)(=O)=O)cc2)C1=O (stereo not given),3.2%,1.7%,x,x
O=C(COC(=O)c1ccccc1)Nc1cccc(S(=O)(=O)NC2=NCCCCC2)c1,-2.8%,26.7µM*,-13.6%,-21.8%
[S-]C(=Nc1ccc(Cl)cc1)N[n+]1ccccc1,5.6%,16.8µM*,-25.0%,u
CC(=O)c1c(C)[nH]c(C(=O)CSc2nnc(-c3cccs3)n2Cc2ccccc2)c1C,-58.0%,16.8µM*,4.6%,u
COc1cccc(-n2c(=S)sc3c(=O)n(-c4ccccc4OC)c(=S)[nH]c32)c1,0.0%,u,4.2%,-2.0%
O=C(N[C@H]1C/C=C\C[C@H](CC(=O)N(CCO)Cc2ccccc2)C(=O)N[C@H](Cc2c[nH]c3ccccc23)COC1=O)OCC1c2ccccc2-c2ccccc21,-30.4%,2.2%,7.1%,1.1%
Cc1cccc(C)c1NC(=O)c1nc(SC(C)C)ncc1Cl,x,x,x,4.8%
CCOC(=O)CCP(=O)(O)C(O)c1ccccc1 (stereo not given),1.1%,23.8µM*,-4.2%,-6.2%
CC1=C(/C=C/C(C)=C\C=C\C(C)=C\C=C\C=C(C)\C=C\C=C(C)\C=C\C2=C(C)C[C@@H](O)CC2(C)C)C(C)(C)C[C@H](O)C1,x,x,x,39.8µM*
O=C(N/N=C/c1cc2c3c(c1O)CCCN3CCC2)c1ccccc1O,-74.5%,-10.3%,27.1%,-17.5%
CCOc1cc(CNc2ccc(O)cc2)ccc1OCc1ccc(Cl)cc1Cl,-97.0%,-21.2%,-8.9%,31.6µM*
CCOc1ccc(N(CC(=O)Nc2ccc(C)cc2)S(C)(=O)=O)cc1,8.91µM*,8.6%,-3.9%,u
O=C(Cc1ccccc1)Nc1ccc(CN2CCOCC2)cc1,10µM*,-5.6%,-7.1%,-11.0%
O=C(Cc1cccc(F)c1)NO,-14.0%,x,x,x
O=C(Nc1cccc([N+](=O)[O-])c1)NC1CCCCCCC1,6.31µM*,1.7%,-6.7%,0.5%
Cc1ccsc1CCNC(=O)C1CCC(=O)N(CCc2cccc(F)c2)C1 (stereo not given),7.94µM*,-0.6%,-0.2%,-11.7%
CC(=O)NN1C(=O)c2ccccc2NC1c1ccccc1O (stereo not given),-1.7%,-8.9%,-6.0%,24.2%
CSc1ncnc2[nH]ccc12,4.6%,2.3%,x,-8.7%
O=C(NCc1ccc(Cl)cc1)c1cccnc1,7.9%,23.8µM*,-5.2%,3.2%
Cc1ccc(S(=O)(=O)c2cc3c(=O)n4ccccc4nc3n(C3CCCCC3)c2=N)cc1,-5.0%,-16.7%,-0.8%,-4.6%
Cc1ccc2nc(NC(=O)COC(=O)c3ccncc3)sc2c1,8.91µM*,-6.4%,-1.7%,8.8%
CC1C(c2ccccc2)OCCN1C(=S)Nc1ccc(S(=O)(=O)N2CCCCC2)cc1 (stereo not given),15.7%,-2.0%,x,x
COc1ccc(N2CCN(C(=O)C3CCN(S(=O)(=O)c4cccs4)CC3)CC2)cc1,0.0%,16.8µM*,3.7%,u
CCc1cccc(NC(=O)c2sc3nc4n(c(=O)c3c2C)CCC4)c1,12.6µM*,-10.4%,4.7%,-0.5%
SMILES,BRCA1 expr act,PLK1 PBD block,Tb PFK inh,VDR inh
CCc1ccc(N2C(=O)C3CCCN3C2=S)cc1 (stereo not given),-20.1%,11.9µM*,0.1%,-12.4%
COc1ccc(S(=O)(=O)c2c(O)c3ccc(C(=O)Nc4ccc(F)cc4)cc3[nH]c2=O)cc1,5.1%,29.9µM*,-2.0%,u
CCOC(=O)CN1C(=O)S/C(=C\c2ccc(-c3ccc(C(=O)O)c(Cl)c3)o2)C1=O,-2.6%,-22.8%,-5.8%,u
Cc1ccc(C(=S)N2CCN(Cc3ccccc3)CC2)s1,-9.1%,2.99µM*,u,u
Cc1ccc(Nc2nc3c(s2)CCC3)c(C)c1,-4.7%,-24.9%,-1.0%,-0.7%
Cc1ccc(S(=O)(=O)Nc2cccnc2)cc1,12.2%,21.2µM*,-4.6%,u
O=C(NC1CCCC1)C1C(c2ccc(C(F)(F)F)cc2)=Nc2ccccc2N1C(=O)c1cccc2ccccc12 (stereo not given),x,-13.2%,x,x
Cc1[nH][nH]c(=O)c1C(c1ccc(-c2cccc(Cl)c2)o1)c1c(C)[nH][nH]c1=O,0.0%,11.9µM*,-10.6%,u
CCOc1ccc(NC(=O)C(=O)c2cc(C)n(-c3cc(C)cc(C)c3)c2C)cc1,x,x,x,18.5%

# From PubChem BioAssay
